Assay outcomes as filed in PubChem.
An excerpt weighted towards active compounds, which were near 1.2% of everything screened.
DTT redox prof: compounds producing H2O2 with reducing agent – biochemical, NIH compound library profiling, artefact control for MLSCN library redox annotation, primary screen; AID 878; activation, % at 10 µM; 200,000 tested, 0.03% active; DTT-dependent redox cycling H2O2, phenol red/HRP absorbance; 100% = 100 µM peroxide control, 0% = buffer;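 active = activation of at least 50% relative to the plate's high and low controls in the primary single-dose screen; inactive = activation below 50%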;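 also: compound incubated with DTT at 0.8 mM final as the reducing agent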
p97 inhibitor: inhibitors of human p97 ATPase; inhibition, % at 8 µM; 220,000 tested, 0.42% active; recombinant p97 ATPase, Kinase-Glo ATP luminescence, 3 h; in the data active = inhibition above about 15%;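 also: 0% = DMSO vehicle and 100% = wells lacking enzyme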
Furin inh: human furin inhibition; P09958; purified furin, fluorogenic substrate cleavage; 220,000 tested, 0.061% active; inhibition, % at 20 µM or 30 µM; in the data active = inhibition above about 25%
Target sequence (P09958 108-714 limits assumed): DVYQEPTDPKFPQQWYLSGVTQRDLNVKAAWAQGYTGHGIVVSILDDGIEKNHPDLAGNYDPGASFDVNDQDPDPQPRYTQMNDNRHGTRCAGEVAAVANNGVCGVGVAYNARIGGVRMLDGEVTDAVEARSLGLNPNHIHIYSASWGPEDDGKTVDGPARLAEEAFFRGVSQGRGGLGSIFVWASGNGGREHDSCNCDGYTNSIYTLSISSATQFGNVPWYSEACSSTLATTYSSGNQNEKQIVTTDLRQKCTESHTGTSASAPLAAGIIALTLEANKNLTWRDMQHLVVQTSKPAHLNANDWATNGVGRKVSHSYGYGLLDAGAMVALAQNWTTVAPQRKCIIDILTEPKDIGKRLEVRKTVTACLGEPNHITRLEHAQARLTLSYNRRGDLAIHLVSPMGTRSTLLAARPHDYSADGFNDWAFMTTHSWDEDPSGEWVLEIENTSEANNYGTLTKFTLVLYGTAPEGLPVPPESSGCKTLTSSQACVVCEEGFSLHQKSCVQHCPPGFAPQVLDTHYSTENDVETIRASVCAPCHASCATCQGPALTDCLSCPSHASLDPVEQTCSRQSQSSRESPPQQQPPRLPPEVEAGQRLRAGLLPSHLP
PKD1 kinase inh: PKD1 (human) kinase inhibition. inhibition, % (test concentration not listed). 200,000 tested, 0.056% active. AID 797. PKD1 kinase fluorescence polarization assay; in the data active = inhibition above about 50%
SUMO HTRF inh: inhibitors of human SUMOylation (UBC9); AID 2006; 290,000 tested, 0.36% active; HTRF SUMOylation assay, SAE1/SAE2 + UBC9, in vitro; inhibition, % at 35 µM; P63279; in the data active = inhibition above about 50%, passing the limit was not always enough
FAS TE block: blocks the thioesterase domain of human fatty acid synthase; P49327; recombinant FAS-TE, OMFH fluorogenic substrate, fluorescence endpoint; inhibition, % at 15 µM; 360,000 tested, 0.67% active; AID 602261;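 active = compounds whose normalised, plate-corrected inhibition of enzyme fluorescence in the single-dose primary screen is 50% or more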;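 also: 0% = DMSO with enzyme and 100% = substrate without enzyme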
p97 confirm: confirmation of human p97 ATPase inhibitors. shares compounds with p97 inhibitor. recombinant p97 ATPase, Kinase-Glo ATP luminescence. inhibition, % at 8 µM. 760 tested, 44% active. AID 1517;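 active = percent inhibition of p97 ATPase above a set limit, the primary screen's mean plus 3 SD, cut at about 15% in these data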;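 also: 0% = DMSO wells and 100% = wells lacking p97 protein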
FAS-TE inh conf: confirmation of human fatty acid synthase thioesterase inhibitors; shares compounds with FAS TE block; recombinant FAS-TE, OMFH fluorogenic substrate, fluorescence; inhibition, % at 15 µM; 2,300 tested, 45% active; AID 624325;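 active = compounds inhibiting the enzyme by at least 50% at 15 µM in any one of the replicates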;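 also: 0% = enzyme with DMSO only and 100% = wells lacking enzyme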
Active calls of the source: *; / = not tested or not shown; ! = a repeat was not active.

SMILES | DTT redox prof | p97 inhibitor | Furin inh | PKD1 kinase inh | SUMO HTRF inh | FAS TE block | p97 confirm | others
CC(C)c1ccc(-n2c(O)c(/C=N/NC(=O)c3ccccc3O)c(=O)[nH]c2=S)cc1 | / | 10 | 8 | / | 66* | 17 | /
COCCCn1c(N)c(C(=O)NCc2ccco2)c2nc3ccccc3nc21 | / | 37* | -28 | / | 98 | / | 19*
CSc1nc(N)c(N=Nc2ccc([As](=O)(O)O)cc2)c(=O)[nH]1 | / | 8 | 27* | / | 6 | 54* | / | FAS-TE inh conf=59*
Cc1c2ccncc2c(C)c2c1[nH]c1ccccc12 | -1 | 3 | -6 | 87* | -6 | -40 | /
CNS(=O)(=O)c1ccc(N=Cc2c(O)n(-c3cccc(C)c3)c(=O)[nH]c2=O)cc1 | 2 | 2 | -3 | -8 | 12 | -7 | /
COC(=O)C1=C(c2ccccc2OCc2ccccc2)C[C@@H]2CC[C@H]1N2C(=O)NCCc1ccc(F)cc1 | / | / | / | / | / | 18 | /
CCOC(=O)C(c1c(O)c2ccccc2oc1=O)c1c(O)c2ccccc2oc1=O | / | / | / | / | / | -2 | /
COC(=O)C1=C(c2ccc(OCc3ccccc3)cc2)C[C@@H]2CC[C@H]1N2C(=O)NCc1cccc(C(F)(F)F)c1 | / | / | / | / | / | 21 | /
CN(C)C1CCc2[nH]c3c(F)cc(F)cc3c2C1 (stereo not given) | / | / | / | / | / | -5 | /
CCCCc1ccc(NC2=NCCCS2)cc1 | / | / | / | / | -3 | -19 | /
O=C(CCc1ccccc1)N1Cc2cc(-c3ccccc3)ccc2-n2nncc2C1 | / | / | / | / | / | 26 | /
O=C1NC(=O)N(Cc2ccco2)C(=O)/C1=C/c1cccn1CCOc1ccccc1Cl | 0 | 9 | -15 | -8 | 66* | -5 | /
Cc1cccc(-n2c(O)c(/C=C/C=Nc3ccccc3)c(=O)[nH]c2=O)c1 | 0 | 1 | 31* | -22 | -7 | -12 | /
CC(C)CCNC(=O)c1c(N)n(CC2CCCO2)c2nc3ccccc3nc12 (stereo not given) | 0 | -2 | -18 | 2 | 99 | 21 | /
Cc1cc(=O)oc2cc(OCC(=O)N3CCN(C(C)c4ccccc4)CC3)c(Cl)cc12 (stereo not given) | / | / | / | / | / | 60* | / | FAS-TE inh conf=67*
CC(CCN1CC1)=NNC(=O)Nc1cccc2ccccc12 | / | / | / | / | / | -1 | /
CC(C)C[C@H](NP(=O)(O)O[C@@H]1O[C@@H](C)[C@H](O)[C@@H](O)[C@H]1O)C(=O)N[C@@H](Cc1c[nH]c2ccccc12)C(=O)O | / | / | / | / | / | -2 | /
Cc1cc(C=C2C(=O)NC(=S)NC2=O)c(C)n1-c1ccc2c(c1)OCO2 | 1 | 2 | -7 | 8 | 79* | -4 | /
Cc1ccccc1-c1ccc2c(c1)C1c3c(-c4ccccc4)nnn3-c3ccccc3C(=O)N1CC2 (stereo not given) | / | / | / | / | / | 79* | / | FAS-TE inh conf=13
O=C1NC(=O)C(=Cc2ccccc2[N+](=O)[O-])C(=O)N1 | / | / | / | / | / | -5 | /
CN[C@H]1C[C@H]2O[C@@](C)([C@H]1OC)n1c3ccccc3c3c4c(c5c6ccccc6n2c5c31)C(=O)NC4 | 1 | 15* | -17 | / | 10 | / | 12
CCOc1cc(-c2nc3c(C)cccn3c2NCC2CCCO2)ccc1O (stereo not given) | 3 | 2 | -41 | -13 | 52* | -7 | /
O=C(O)c1cccc2c1NC(c1cccc([N+](=O)[O-])c1)C1CC(Sc3ccccc3[N+](=O)[O-])C(Cl)C21 (stereo not given) | 0 | 5 | 2 | 0 | / | -113 | /
O=C(O)c1ccc2c(c1)C1C(Cl)C(Sc3ccccc3[N+](=O)[O-])CC1C(c1cccc([N+](=O)[O-])c1)N2 (stereo not given) | 0 | 15* | -13 | -5 | / | -82 | /
Cc1[nH]n(-c2ccccc2)c(=O)c1C(c1ccc([N+](=O)[O-])cc1)c1c(C)[nH]n(-c2ccccc2)c1=O | 0 | 40* | -16 | 11 | 92 | 85* | 8 | FAS-TE inh conf=79*
N#C/C(=C(/O)c1ccc(S(=O)(=O)N(CCCl)CCCl)cc1)c1nc2ccccc2[nH]1 | / | 3 | -39 | / | 53* | -4 | /
